# From PubChem BioAssay (Tox21)
# Activity calls are given as the source filed them. A call without a number means that no potency is given here. Unless noted, calls come from the whole dose curve; as a rule, active = well fitted curve in the direction sought with a large enough effect in the repeat runs; inconclusive = weak or mixed curves; inactive = no such curve, though single readings can be large; an effect the other way counts as inactive or inconclusive.
# Tests used:
# [1] = molecular target: Peroxisome proliferator-activated receptor gamma (Homo sapiens) (UniProt P37231); test: qHTS assay to identify small molecule antagonists of the peroxisome proliferator-activated receptor gamma (PPARg) signaling pathway (AID 743191; calls by dose curve; note: nearly all actives have a fitted effect of over 30% in size; note: potency is the fitted concentration of half-maximal effect)
# Sequence of Peroxisome proliferator-activated receptor gamma (Homo sapiens) (P37231 whole entry, looked up): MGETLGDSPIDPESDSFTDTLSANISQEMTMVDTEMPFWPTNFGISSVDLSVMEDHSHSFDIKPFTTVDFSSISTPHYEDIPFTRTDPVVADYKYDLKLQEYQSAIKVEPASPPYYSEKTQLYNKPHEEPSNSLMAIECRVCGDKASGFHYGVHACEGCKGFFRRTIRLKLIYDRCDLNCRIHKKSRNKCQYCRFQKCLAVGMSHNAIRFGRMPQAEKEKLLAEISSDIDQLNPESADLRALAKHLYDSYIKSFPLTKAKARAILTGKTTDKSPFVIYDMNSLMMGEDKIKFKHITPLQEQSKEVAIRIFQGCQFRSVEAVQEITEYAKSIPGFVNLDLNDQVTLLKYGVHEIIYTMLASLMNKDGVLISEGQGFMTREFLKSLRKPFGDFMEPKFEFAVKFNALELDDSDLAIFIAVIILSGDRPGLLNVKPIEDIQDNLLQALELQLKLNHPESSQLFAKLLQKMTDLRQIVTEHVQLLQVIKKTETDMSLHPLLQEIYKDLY
# In short: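 GeneBLAzer PPARg UAS-bla HEK293H cells carrying a UAS-driven beta-lactamase reporter were plated at 3000 cells/well, preincubated 5 h at 37C, then given compound for 17 h at 37C; LiveBLAzer B/G FRET substrate was read after 1 h at room temperature.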
# [2] = qHTS assay to identify small molecule antagonists of the peroxisome proliferator-activated receptor gamma (PPARg) signaling pathway - cell viability counter screen (AID 743194); conditions: Potency: co-treated with 50 nM rosiglitazone; note: nearly all actives have a fitted effect of over 55% in size
# In short: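 PPARg-UAS-bla HEK293H cells were plated, rested 5 h at 37 C, then treated with compounds plus rosiglitazone (50 nM final) for 17 h at 37 C; viability was then read by CellTiter-Glo luminescence after 30 min at room temperature.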
# [3] = qHTS assay for small molecule agonists of the antioxidant response element (ARE) signaling pathway - cell viability counter screen (AID 743203; calls by dose curve; note: nearly all actives have a fitted effect of over 55% in size)
# In short: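 Compounds in DMSO were pinned onto ARE-bla HepG2 cells plated 5 hrs earlier at 2,000 cells/well. Sixteen hours later at 37C/5% CO2, CellTiter-Glo was added and luminescence measured after 30 min at room temperature.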
# [4] = qHTS assay for small molecule activators of the heat shock response signaling pathway - cell viability counter screen (AID 743209); note: nearly all actives have a fitted effect of over 50% in size
# In short: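 Counter screen for cytotoxicity in HeLa HSE-bla reporter cells. Treatment was 5 h at 37 C; viability was detected by luminescent ATP assay (CellTiter-Glo) in the same wells as the beta-lactamase read.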
# [5] = qHTS assay for small molecule activators of the heat shock response signaling pathway (AID 743210; active = well fitted activation curve with a large enough effect in the signal ratio in the repeat runs, with a control signal flat, not every such curve was filed as active; inconclusive = weak or mixed curves; the % refers to the signal ratio; note: series mostly up to about 63 µM)
# In short: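 HSE-bla HeLa cells (beta-lactamase reporter under heat shock response elements) were exposed to compounds for 5 h at 37 C, then loaded with LiveBLAzer B/G FRET substrate for 2.5 h at room temperature before fluorescence reading.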
# [6] = test system: thyroid hormone receptor (rat, GH3 cells); test: qHTS assay to identify small molecule agonists of the thyroid receptor (TR) signaling pathway (AID 743066; calls by dose curve)
# [7] = qHTS assay to identify small molecule antagonists of the estrogen receptor alpha (ER-alpha) signaling pathway - cell viability counter screen (AID 743074; calls by dose curve; note: nearly all actives have a fitted effect of over 45% in size)
# [8] = molecular target: Estrogen receptor (Homo sapiens) (UniProt P03372); test: qHTS assay to identify small molecule agonists of the estrogen receptor alpha (ER-alpha) signaling pathway (AID 743075; calls by dose curve)
# Sequence of Estrogen receptor (Homo sapiens) (P03372 whole entry, looked up): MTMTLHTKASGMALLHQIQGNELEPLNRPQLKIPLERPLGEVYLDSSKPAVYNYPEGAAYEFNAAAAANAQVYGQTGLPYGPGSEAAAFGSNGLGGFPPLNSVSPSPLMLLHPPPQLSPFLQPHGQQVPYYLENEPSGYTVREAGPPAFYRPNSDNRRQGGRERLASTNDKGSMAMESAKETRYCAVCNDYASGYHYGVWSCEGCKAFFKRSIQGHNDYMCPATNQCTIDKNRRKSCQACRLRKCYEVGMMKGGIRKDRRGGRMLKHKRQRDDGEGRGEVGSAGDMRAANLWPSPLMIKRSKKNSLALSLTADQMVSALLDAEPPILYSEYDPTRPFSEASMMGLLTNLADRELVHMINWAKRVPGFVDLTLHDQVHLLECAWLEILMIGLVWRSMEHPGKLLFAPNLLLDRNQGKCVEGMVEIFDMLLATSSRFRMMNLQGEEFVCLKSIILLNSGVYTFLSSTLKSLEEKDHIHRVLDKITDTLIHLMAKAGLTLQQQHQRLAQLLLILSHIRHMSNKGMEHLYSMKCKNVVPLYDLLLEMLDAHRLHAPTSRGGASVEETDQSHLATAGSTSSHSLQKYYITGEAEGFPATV
# [9] = qHTS assay to identify small molecule antagonists of the estrogen receptor alpha (ER-alpha) signaling pathway using the BG1 cell line - cell viability counter screen (AID 743081);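 note: compound given together with 17beta-estradiol as the ER stimulus; series mostly up to about 70 µM; nearly all actives have a fitted effect of over 45% in size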
# Aromatase (Homo sapiens) = Aromatase (Homo sapiens) (UniProt P11511); test: qHTS assay to identify aromatase inhibitors (AID 743083); note: nearly all actives have a fitted effect of over 55% in size; note: potency is the fitted concentration of half-maximal effect
# Sequence of Aromatase (Homo sapiens) (P11511 whole entry, looked up): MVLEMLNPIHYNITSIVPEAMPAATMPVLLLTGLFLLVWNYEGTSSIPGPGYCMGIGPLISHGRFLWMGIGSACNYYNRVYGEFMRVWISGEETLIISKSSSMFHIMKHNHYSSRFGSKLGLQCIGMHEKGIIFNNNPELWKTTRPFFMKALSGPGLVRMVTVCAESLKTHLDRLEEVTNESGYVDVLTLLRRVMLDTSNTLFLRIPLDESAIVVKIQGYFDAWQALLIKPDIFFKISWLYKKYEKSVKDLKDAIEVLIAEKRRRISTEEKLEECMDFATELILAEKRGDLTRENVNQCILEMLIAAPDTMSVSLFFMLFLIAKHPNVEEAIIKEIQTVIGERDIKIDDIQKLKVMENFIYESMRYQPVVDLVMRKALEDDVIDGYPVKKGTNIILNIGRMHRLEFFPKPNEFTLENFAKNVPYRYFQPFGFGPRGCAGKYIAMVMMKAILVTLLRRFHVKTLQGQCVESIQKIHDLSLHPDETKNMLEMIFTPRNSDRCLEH
# [10] = molecular target: Aryl hydrocarbon receptor (Homo sapiens) (UniProt P35869); test: qHTS assay to identify small molecule that activate the aryl hydrocarbon receptor (AhR) signaling pathway (AID 743085); note: nearly all actives have a fitted effect of over 15% in size; note: potency is the fitted concentration of half-maximal effect;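 for activation: HG2L7.5c1 human HepG2 liver cells with stably integrated DRE-driven firefly reporter; series mostly up to about 70 µM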
# Sequence of Aryl hydrocarbon receptor (Homo sapiens) (P35869 whole entry, looked up): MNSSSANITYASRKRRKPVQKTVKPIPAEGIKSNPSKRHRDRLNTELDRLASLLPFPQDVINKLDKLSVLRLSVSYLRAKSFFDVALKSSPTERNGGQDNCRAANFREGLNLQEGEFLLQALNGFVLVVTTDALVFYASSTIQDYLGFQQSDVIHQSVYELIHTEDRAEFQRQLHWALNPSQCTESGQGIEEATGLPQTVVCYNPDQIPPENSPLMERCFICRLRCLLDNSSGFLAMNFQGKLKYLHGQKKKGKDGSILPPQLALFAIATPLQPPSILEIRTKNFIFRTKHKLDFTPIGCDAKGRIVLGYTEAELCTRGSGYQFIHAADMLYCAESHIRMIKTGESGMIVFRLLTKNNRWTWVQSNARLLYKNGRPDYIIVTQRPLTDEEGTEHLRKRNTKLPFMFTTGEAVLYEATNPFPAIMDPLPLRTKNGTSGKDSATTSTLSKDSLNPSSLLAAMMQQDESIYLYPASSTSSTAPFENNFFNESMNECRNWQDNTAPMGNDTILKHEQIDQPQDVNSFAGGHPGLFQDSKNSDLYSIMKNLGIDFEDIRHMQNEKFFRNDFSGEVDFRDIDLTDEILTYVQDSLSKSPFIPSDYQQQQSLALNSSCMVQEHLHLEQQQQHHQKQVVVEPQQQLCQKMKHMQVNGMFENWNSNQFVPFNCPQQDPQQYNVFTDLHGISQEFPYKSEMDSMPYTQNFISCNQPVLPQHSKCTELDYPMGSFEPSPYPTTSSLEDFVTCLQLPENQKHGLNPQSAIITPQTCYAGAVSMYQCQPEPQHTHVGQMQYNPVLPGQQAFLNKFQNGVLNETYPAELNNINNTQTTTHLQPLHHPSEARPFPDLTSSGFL
# In short: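 HepG2 cells stably carrying a 20-DRE firefly luciferase reporter (HG2L7.5c1) treated with compound for 24 hr at 37C. Luciferase read by ONE-Glo luminescence, with CellTiter-Fluor viability read first.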
# [11] = qHTS assay to identify small molecule that activate the aryl hydrocarbon receptor (AhR) signaling pathway - cell viability counter screen (AID 743086); note: nearly all actives have a fitted effect of over 45% in size; note: potency is the fitted concentration of half-maximal effect
# In short: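 HepG2-AhR-luc (HG2L7.5c1) cells, 4000/well, were preincubated 5 h at 37C, exposed to compound in qHTS format for 24 hr at 37C, then given CellTiter-Fluor for 30 min; viability was read as fluorescence in the reporter wells.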
# [12] = molecular target: Peroxisome proliferator-activated receptor gamma (Homo sapiens) (UniProt P37231); test: qHTS assay to identify small molecule agonists of the peroxisome proliferator-activated receptor gamma (PPARg) signaling pathway (AID 743094; active = well fitted activation curve with a large enough effect in the signal ratio in the repeat runs, not every such curve was filed as active; inconclusive = weak or mixed curves, or effect the other way; inactive = no such curve, though single readings can be large or run the other way; the % refers to the signal ratio)
# In short: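 Following 5 h plating at 37C, PPARg-bla HEK293H cells receive compound or DMSO for 17 h; fluorescence intensity is recorded after LiveBLAzer B/G loading for 1 h at room temperature.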
# [13] = qHTS assay to identify small molecule antagonists of the thyroid receptor (TR) signaling pathway (AID 743065); note: nearly all actives have a fitted effect of over 55% in size; note: potency is the fitted concentration of half-maximal effect
# In short: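 GH3.TRE-Luc rat pituitary cells carrying two TR response elements driving luciferase were plated for 4 h, given compound plus 1 nM T3 (final), and incubated 23.5 h at 37 C. ONE-Glo luminescence measured reporter inhibition; CellTiter-Fluor fluorescence tracked cytotoxicity.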
# [14] = qHTS assay to identify aromatase inhibitors - cell viability counter screen (AID 743084); note: potency is the fitted concentration of half-maximal effect
# [15] = qHTS assay for small molecule agonists of the antioxidant response element (ARE) signaling pathway (AID 743202; active = well fitted activation curve with a large enough effect in the signal ratio in the repeat runs, not every such curve was filed as active; inconclusive = weak or mixed curves, or effect the other way; inactive = no such curve, though single readings can be large or run the other way; the % refers to the signal ratio; note: potency is the fitted concentration of half-maximal effect)
# In short: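 Read-out: LiveBLAzer B/G FRET substrate fluorescence after 2 h at room temperature, following 16 h compound treatment at 37 C of HepG2 cells carrying an ARE-driven beta-lactamase reporter.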
# [16] = molecular target: Estrogen receptor (Homo sapiens) (UniProt P03372); test: qHTS assay to identify small molecule antagonists of the estrogen receptor alpha (ER-alpha) signaling pathway (AID 743069; active = well fitted curve in the direction sought with a large enough effect in the signal ratio in the repeat runs, not every such curve was filed as active; inconclusive = weak or mixed curves, or effect the other way; inactive = no such curve, though single readings can be large or run the other way; the % refers to the signal ratio; note: potency is the fitted concentration of half-maximal effect)
# In short: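 HEK293 cells stably carrying an ER-alpha-UAS-bla beta-lactamase reporter were pre-cultured overnight in 2% charcoal-stripped FBS medium. Test compounds in DMSO were added together with 17beta-estradiol for 18 hr at 37C. Read-out was fluorescence after 2 hr with LiveBLAzer B/G FRET substrate at room temperature.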
# [17] = molecular target: Estrogen receptor (Homo sapiens) (UniProt P03372); test: qHTS assay to identify small molecule agonists of the estrogen receptor alpha (ER-alpha) signaling pathway using the BG1 cell line (AID 743079); note: nearly all actives have a fitted effect of over 20% in size; note: potency is the fitted concentration of half-maximal effect
# [18] = qHTS assay to identify small molecule antagonists of the estrogen receptor alpha (ER-alpha) signaling pathway using the BG1 cell line (AID 743080; calls by dose curve;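 note: BG1 cells stimulated with 17beta-estradiol alongside compound; series mostly up to about 70 µM; nearly all actives have a fitted effect of over 25% in size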)
# In short: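 Luciferase inhibition measured with ONE-Glo after 30 min at RT in BG1Luc4E2 cells given test compounds and 17beta-estradiol for 21.5 h at 37 C; CellTiter-Fluor viability read in the same wells beforehand.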
SMILES,Potency [1],Potency [2],Potency [3],Potency [4],outcome [5],Potency [6],Potency [7],Potency [8],Potency [9],Potency (Aromatase (Homo sapiens)),Potency [10],Potency [11],Potency [12],Potency [13],Potency [14],Potency [15],Potency [16],Potency [17],Potency [18]
ClCc1cccc(Cl)c1,inactive,inactive,inactive,inactive,inactive,,,,,,,,,,,,,,
O=S1OC[C@@H]2[C@H](CO1)[C@]1(Cl)C(Cl)=C(Cl)[C@@]2(Cl)C1(Cl)Cl (some centres not stated),inactive,,,,,inactive,inactive,inactive,inactive,61.1 µM (active),inactive,inactive,inactive,,,,,,
COc1ccc(-c2ccccc2)cc1NNC(=O)OC(C)C,,inactive,inactive,,inactive,inactive,,inactive,inactive,inactive,,,,71.5 µM (active),inactive,16 µM (active),,,
C[C@]12CC[C@H]3[C@@H](CCC4=CC(=O)CC[C@@H]43)[C@@H]1CC[C@@H]2OC(=O)CCC1CCCCC1,,inactive,inactive,inactive,inactive,,,,,,,,,,,,,,
CC(C)N(C(=O)COc1nnc(C(F)(F)F)s1)c1ccc(F)cc1,7.76 µM (active),inactive,inactive,,,inactive,inactive,inactive,inactive,inactive,,inactive,inactive,,inactive,,inactive,inactive,inactive
C=CC(=O)OCCCCO,inactive,inactive,inactive,,,inactive,inactive,,inactive,,,inactive,,,,3.86 µM (active),,inactive,inactive
CN(C)c1ccc(N(C)C)cc1,,inactive,inactive,inactive,inactive,inactive,,inactive,inactive,,61.3 µM (active),inactive,,inactive,inactive,,,,
Nc1ccc(N=Nc2ccc(-c3ccc(N=Nc4c(S(=O)(=O)O)cc5cc(S(=O)(=O)O)c(N=Nc6ccccc6)c(O)c5c4N)cc3)cc2)c(N)c1,,inactive,inactive,inactive,,inactive,,inactive,inactive,,5.56 µM (active),39.4 µM (active),,,31.3 µM (active),inactive,,inactive,inactive
C#CCOC(C(=O)OCCN(C)C)(c1ccccc1)c1ccccc1,inactive,,inactive,inactive,inactive,inactive,inactive,,inactive,inactive,inactive,inactive,,inactive,inactive,inactive,,,
CCCCCC[N+](=O)[O-],,,inactive,inactive,inactive,inactive,inactive,,inactive,inactive,inactive,inactive,,inactive,inactive,,,,
Nc1ccc([N+](=O)[O-])cc1[N+](=O)[O-],,inactive,inactive,inactive,inactive,inactive,inactive,inactive,,inactive,,inactive,inactive,,inactive,,,inactive,inactive
C=CC(=O)NCNC(=O)C=C,,,inactive,,inactive,inactive,,inactive,,inactive,,inactive,,inactive,,,,,
CC(c1ccc(O)cc1)(c1ccc(O)cc1)c1ccc(O)cc1,21.9 µM (active),,,inactive,,,,,inactive,,inactive,,,61.1 µM (active),inactive,,21.9 µM [inconclusive] (active),27.3 µM (active),
CN1[C@@H]2CC[C@H]1CC(OC(=O)c1cc(Cl)cc(Cl)c1)C2 (some centres not stated),inactive,,,inactive,inactive,,inactive,inactive,inactive,inactive,,,inactive,,inactive,,inactive,inactive,inactive
O=C(Nc1ccccc1)Nc1ccnc(Cl)c1,,,,inactive,inactive,inactive,inactive,inactive,inactive,54.5 µM (active),,,,27.3 µM (active),,,,,
